Measured values as given in PubChem BioAssay.

These compounds were tested against Streptavidin (Streptomyces avidinii) (UniProt P22629) (assay: streptavidin binders on small-molecule microarray, primary screen, artefact control for SMM compound annotation, biophysical, 635/667 nm fluorescence (AID 1147;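 note: signal reflects streptavidin binding to arrayed compounds as a control protein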)). Conditions: streptavidin binding, higher = more signal.
Streptavidin (Streptomyces avidinii), sequence (P22629 whole entry, looked up): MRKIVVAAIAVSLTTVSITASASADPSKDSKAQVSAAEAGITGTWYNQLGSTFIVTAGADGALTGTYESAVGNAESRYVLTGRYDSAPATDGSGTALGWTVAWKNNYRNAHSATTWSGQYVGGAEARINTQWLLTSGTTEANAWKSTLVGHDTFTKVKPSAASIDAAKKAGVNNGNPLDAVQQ

Row | SMILES | composite z-score
1 | CC(C)C(=C=CC[C@@H](O)c1ccc(OCCO)cc1)CCO | -0.292
2 | CC#CCO[Si](C#CCCCCCC)(C(C)C)C(C)C | -2.45
3 | CN(C)CCCC[C@@H]1NC(=O)[C@H]2C[C@@H](C(=O)NCc3ccc(F)cc3)[C@@H](c3ccc(O)cc3)N2C1=O | -0.122
4 | CC(C)N1CC=CC23O[C@@H]4C=CCCOC(=O)C4[C@H]2C(=O)N(CCCCCO)[C@@H]3C1=O (stereo partly drawn) | 1.88
5 | COCCOC(=O)N1C(=O)[C@@]2(c3ccccc31)[C@H](C(=O)N1CCCCCCC1)[C@H]1C(=O)O[C@H](c3ccccc3)[C@H](c3ccccc3)N1[C@@H]2c1ccc(O)cc1 | 2.17
6 | C#CCN([C@H](/C=C/C1CC1)[C@@H](O)Cc1ccccc1)[C@@H](Cc1ccccc1)C(=O)OC | 0.483
7 | COC(=O)[C@@]1(Cc2ccc(F)cc2)[C@H]2c3cc(C(=O)N(C)C)n(CCn4cc([N+](=O)[O-])nc4C)c3C[C@H]2CN1C(=O)c1ccccc1 | 0.0438
8 | CCOC(=O)C[C@H]1[C@H](OC(=O)Cc2ccc3c(c2)OCO3)[C@@H](NC(=O)c2ccccc2)c2cc(OCCCO)ccc2N1C(=O)Cc1ccc(OC)cc1 | 0.662
9 | C[N+](C)(C)CCCC[C@@H]1NC(=O)[C@H]2C[C@@H](C(=O)NCCCCCNC(=O)CS)[C@@H](c3ccc(O)cc3)N2C1=O | 0.354
10 | CN1C(=O)[C@]2(CCS(=O)(=O)c3ccccc3)N=C(c3ccc(OCCCO)cc3)O[C@@H]2c2ccccc21 | 0.294
11 | O=C1O[C@@H](c2ccccc2)[C@@H](c2ccccc2)N2[C@@H](c3ccc(OCCO)cc3)[C@]3(C(=O)Nc4ccc(C#CCCO)cc43)[C@@H](C(=O)Nc3nc4ccccc4s3)[C@H]12 | 1.05
12 | COCCn1c(C(=O)N2CCCC2)cc2c1C[C@H]1CN(C(=O)c3ccccc3)[C@@](Cc3ccccc3)(C(=O)OC)[C@@H]21 | 0.393
13 | CC(C)(C)N1CC=CC23O[C@@H]4/C=C\CCCOC(=O)C4[C@H]2C(=O)N(CCCCCCO)[C@@H]3C1=O (stereo partly drawn) | -1
14 | CCCC[C@@H](O)C1=C(COC)Cn2c(=O)n(-c3ccccc3)c(=O)n2[C@H]1CO | -0.538
15 | COC(=O)[C@@H]1N=C(c2ccc(OCCCO)cc2)O[C@@H]1c1ccccc1CN=[N+]=[N-] | 0.551
16 | CN1C=C(C(=O)OCCS(C)(=O)=O)C(C(=O)OCCS(C)(=O)=O)=CC(CCCO)=CC1c1ccc(CN2CCCC2)cc1 (stereo not drawn) | 1.24
17 | COCCOC(=O)N1C(=O)[C@@]2(c3ccccc31)[C@H](C(N)=O)[C@H]1C(=O)O[C@H](c3ccccc3)[C@H](c3ccccc3)N1[C@@H]2c1ccc(OCCO)cc1 | 0.554
18 | CC(C)CNC(=O)[C@@H]1c2ccccc2C(=O)N(C(C)C)[C@H]1c1ccc(CO)cc1 | -1.16
19 | CC(C)c1ccc(NN2C(C(O)C(C)C)C=CC3C(=O)N(c4ccccc4)C(=O)C32)cc1 (stereo not drawn) | 1.44
20 | COCCOC(=O)N1C(=O)[C@@]2(c3cc(C#CCC(C(=O)OC)C(=O)OC)ccc31)[C@H](C(=O)N1CCCCCCC1)[C@H]1C(=O)O[C@H](c3ccccc3)[C@H](c3ccccc3)N1[C@@H]2c1ccccc1OCCO | 2.68
21 | O=C(NCCO)C1=C[C@H](Oc2ccccc2I)[C@@H](O)[C@H](NCc2ccc(F)cc2)C1 | -0.743
22 | COC(=O)Cn1c(C(=O)N(C)C)cc2c1C[C@H]1CN(C(=O)c3ccccc3)[C@@](Cc3ccc(OC)cc3)(C(=O)OC)[C@@H]21 | 0.896
23 | [N-]=[N+]=NCc1ccccc1C[C@]1(C(=O)NCc2ccccc2)N=C(c2ccc(OCCCO)cc2)O[C@H]1c1ccccc1CN=[N+]=[N-] | 0.208
24 | CC(=O)NCCCC[C@@H]1NC(=O)[C@H]2C[C@@H](C(=O)NCCCCCC[N+](C)(C)C)[C@@H](c3ccc(O)cc3)N2C1=O | -0.448
25 | [N-]=[N+]=NCc1ccccc1C[C@]1(C(=O)N2CCCCC2)N=C(c2ccc(OCCCO)cc2)O[C@H]1c1ccccc1 | 0.483
26 | COc1ccc(CCNC(=O)[C@@]2(Sc3ccc(C)cc3)CC(=O)N(C(C)C)[C@@H]2c2ccc(CO)cc2)cc1 | -0.621
27 | COC(=O)C(CC#Cc1ccc2c(c1)[C@]1(C(=O)N2)[C@H](c2ccc(O)cc2)N2[C@H](c3ccccc3)[C@H](c3ccccc3)OC(=O)[C@H]2[C@@H]1C(=O)N1CCc2cc(OC)c(OC)cc2C1)C(=O)OC | 0.455
28 | COc1ccccc1CN1C(=O)c2ccccc2[C@](Cc2ccccc2I)(C(=O)NCCCN(C)C)[C@@H]1c1ccc(CO)cc1 | 0.956
